Source: PubChem BioAssay (National Center for Advancing Translational Sciences (NCATS))
FBPA Giardia inh – qHTS Assay for Inhibitors of Fructose-1,6-bisphosphate Aldolase from Giardia Lamblia. AID 2451, 2010. hit rate 0.71% among 290,000. Potency, µM (doses to about 59.6 µM), without a hit: top-dose activity, negative = inhibition, most hits filed as inhibitors. purified Giardia FBPA; also: potency is read from the fitted curve at half-maximal effect; % is scaled to controls: 0 for no effect and ±100 for the full control effect; nearly all actives have a fitted effect of over 55% in size
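Giardia FBPA (40 nM reagent) was preincubated 10 min at RT with compound (up to 57.5 uM final), then substrate plus GAPDH/TPI/NAD/arsenate coupling system with diaphorase/resazurin was added; resorufin fluorescence (525/598 nm) was read after 20 min.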
NS1 inh – qHTS Assay for Inhibitors of Influenza NS1 Protein Function; Potency, µM (highest dose often 46.1 µM), inactives show top-dose activity, positive = more growth; hit rate 0.4% among 270,000; AID 2326, 2010; calls by dose curve; also: potency is read from the fitted curve at half-maximal effect; actives are rising curves; nearly all actives have a fitted effect of over 50% in size
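S. cerevisiae expressing influenza A NS1, grown in glucose, washed, then diluted 1:100 into pH 6.0 -URA galactose medium with 23 nl compound. Growth recovery read as OD600; NS1-free strain serves as control.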
SARS PLpro yeast-1 – qHTS of Yeast-based Assay for SARS-CoV PLP. S. cerevisiae expressing SARS-CoV PLpro, growth rescue. Potency, µM (doses to about 32.9 µM), without a hit: at the highest dose activity, positive = growth rescue, most hits filed as activators. hit rate 0.19% among 330,000. AID 485353, 2010; calls by dose curve; also: potency is read from the fitted curve at half-maximal effect; 0% is about no effect; nearly all actives have a fitted effect of over 55% in size
AmpC inh detg – qHTS Inhibitors of AmpC Beta-Lactamase (assay with detergent) | Potency, µM (doses to about 114 µM), without a hit: top-dose activity change, negative = inhibition, most hits filed as inhibitors | AmpC hydrolysis of nitrocefin, absorbance 480 nm, 0.01% Triton | P00811 | hit rate 0.041% among 370,000 | AID 485294, 2010;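 also: potency is read from the fitted curve at half-maximal effect; 0% = no-compound wells and -100% = no-enzyme wells; nearly all actives have a fitted effect of over 25% in size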
Target sequence (P00811 whole entry, looked up): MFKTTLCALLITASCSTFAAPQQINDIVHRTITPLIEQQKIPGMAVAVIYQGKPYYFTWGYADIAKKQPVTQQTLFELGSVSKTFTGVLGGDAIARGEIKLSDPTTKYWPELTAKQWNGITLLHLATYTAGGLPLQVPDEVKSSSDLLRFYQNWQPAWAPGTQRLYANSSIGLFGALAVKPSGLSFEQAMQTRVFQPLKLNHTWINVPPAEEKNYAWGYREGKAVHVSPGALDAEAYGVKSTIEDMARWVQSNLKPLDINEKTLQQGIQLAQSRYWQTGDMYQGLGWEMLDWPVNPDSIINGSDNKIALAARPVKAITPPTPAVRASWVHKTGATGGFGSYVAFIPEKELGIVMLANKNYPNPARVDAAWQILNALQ
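AmpC (5.3 nM in the dispensed reagent) in 20 mM phosphate pH 7.0 with 0.01% (detergent screen) or 0.0001% Triton X-100 was preincubated with compounds for 15 min at room temperature. Nitrocefin was then added from an 800 uM solution, and hydrolysis was followed at 480 nm.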
AmpC inh no detg – qHTS Inhibitors of AmpC Beta-Lactamase (assay without detergent); P00811; Potency, µM (titrated, usually from 57.1 µM), without a hit: at the highest dose activity change, negative = inhibition, actives largely listed as inhibitors; AmpC nitrocefin hydrolysis, absorbance 480 nm, 0.0001% Triton; hit rate 0.52% among 330,000;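 also: potency is read from the fitted curve at half-maximal effect; plate controls were no compound for no effect and no enzyme for full effect; nearly all actives have a fitted effect of over 20% in size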
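AmpC (5.3 nM in the dispensed reagent) in 20 mM phosphate pH 7.0 with 0.01% (detergent screen) or 0.0001% Triton X-100 was preincubated with compounds for 15 min at room temperature. Nitrocefin was then added from an 800 uM solution, and hydrolysis was followed at 480 nm.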
SARS PLpro yeast-2 – qHTS of Yeast-based Assay for SARS-CoV PLP: Hit Validation; shares compounds with SARS PLpro yeast-1; yeast expressing SARS-CoV PLpro, growth phenotype rescue; calls only; hit rate 19% among 1,000; AID 652038, 2013; call rule not given here
The depositor's hits bear a star. A selection: hits, their analogues and other compounds. The true share with any hit is near 1.4%. Unless noted, calls follow the shape of the dose curve; as a rule, active = well fitted curve in the direction sought with a large enough effect; inconclusive = small, poorly fitted or top-dose-only effect, or another doubt; inactive = no such curve, though single readings can be large; an effect the other way counts as inactive or inconclusive.

Screening O=c1cccc2n1CC1CC2CN(Cc2ccc3c(c2)OCO3)C1 (stereo not given) returned FBPA Giardia inh -6%, NS1 inh -2%, SARS PLpro yeast-1 inconclusive, AmpC inh detg inconclusive, AmpC inh no detg -5% and SARS PLpro yeast-2 inconclusive.
Screening Cc1ccc(C(=O)Nc2nc(C)c(C(=O)N(C)C)s2)o1 returned FBPA Giardia inh -9%, NS1 inh -14%, SARS PLpro yeast-1 -9%, AmpC inh detg inconclusive and AmpC inh no detg -20%.
`Cc1csc(N)n1` gave FBPA Giardia inh -5%, NS1 inh -2%, SARS PLpro yeast-1 -2%, AmpC inh detg 7% and AmpC inh no detg -15%.
For O=C1C(c2ccccc2)=C(N2CC2)c2ccccc21 the results were FBPA Giardia inh -9%, NS1 inh -45%, SARS PLpro yeast-1 inconclusive, AmpC inh detg inconclusive, AmpC inh no detg -13% and SARS PLpro yeast-2 inactive.
`COc1ccc(CC(=O)OCC(=O)N2N=C(c3ccccc3)CC2c2ccc(OC)cc2)cc1` (stereo not given) gave FBPA Giardia inh -4%, NS1 inh 10%, SARS PLpro yeast-1 -3%, AmpC inh detg 3% and AmpC inh no detg 1%.
`CC(=O)NS(=O)(=O)c1ccc(NC(=O)c2cc(-c3ccc(C)c(C)c3)nc3ccccc23)cc1` gave FBPA Giardia inh inconclusive, NS1 inh 22%, SARS PLpro yeast-1 7%, AmpC inh detg -9% and AmpC inh no detg -38%.
O=C(Nc1ccc(NC(=O)c2ccco2)cc1)c1ccc2c(c1)OCO2 was read as FBPA Giardia inh 1%, NS1 inh 1%, SARS PLpro yeast-1 inconclusive, AmpC inh detg -1%, AmpC inh no detg -42% and SARS PLpro yeast-2 active.
`CC(C)CNC(=S)NC(=O)c1ccccc1Cl` gave FBPA Giardia inh 1%, NS1 inh 10%, SARS PLpro yeast-1 inconclusive, AmpC inh detg -2%, AmpC inh no detg -8% and SARS PLpro yeast-2 inactive.
Screening NNC(=O)/C(=N/Nc1ccccc1)S(=O)(=O)c1ccc(Cl)cc1 returned FBPA Giardia inh 8%, NS1 inh inconclusive, SARS PLpro yeast-1 inconclusive, AmpC inh detg inconclusive, AmpC inh no detg 40µM* and SARS PLpro yeast-2 inactive.
For O=C(Nc1ccccc1F)c1cnccn1 the results were FBPA Giardia inh 5%, SARS PLpro yeast-1 -1%, AmpC inh detg 4% and AmpC inh no detg -2%.
For CC(=O)NC(c1ccc(Cl)cc1Cl)c1ccc2cccnc2c1O (stereo not given) the results were FBPA Giardia inh inconclusive, NS1 inh -104%, SARS PLpro yeast-1 inconclusive, AmpC inh detg -14%, AmpC inh no detg 10% and SARS PLpro yeast-2 inactive.
Cc1c(C(=O)Oc2ccc(F)cc2)sc2ncn(Cc3cccc(F)c3)c(=O)c12 was read as FBPA Giardia inh 6%, NS1 inh -3%, SARS PLpro yeast-1 inconclusive, AmpC inh detg -13%, AmpC inh no detg -21% and SARS PLpro yeast-2 inactive.
Screening C[C@H](CO)N1C[C@H](C)[C@@H](CN(C)Cc2ccc(C(=O)O)cc2)Oc2c(NC(=O)Cc3ccccc3)cccc2C1=O returned SARS PLpro yeast-1 11µM*, AmpC inh no detg -22% and SARS PLpro yeast-2 inactive.
`Cc1ccc(N=Cc2c(C)[nH]n(-c3nc4ccccc4[nH]3)c2=O)cc1` gave FBPA Giardia inh 16%, NS1 inh -4%, SARS PLpro yeast-1 -72%, AmpC inh detg 0% and AmpC inh no detg 36%.
For COc1cc([N+](=O)[O-])cc(/C=N/NC(=O)C(C)Nc2cccc(C)c2)c1O (stereo not given) the results were FBPA Giardia inh 13%, NS1 inh -2%, SARS PLpro yeast-1 inconclusive, AmpC inh detg -5%, AmpC inh no detg -27% and SARS PLpro yeast-2 inconclusive.
Screening COC(=O)/C=C1\SC(=Nc2ccc(OC)cc2)NC1=O returned FBPA Giardia inh 5%, SARS PLpro yeast-1 -4%, AmpC inh detg -7% and AmpC inh no detg -44%.
